This is an account of results in PubChem BioAssay (EPA / NIEHS).

Records with an inconclusive call do not appear. Active and inactive are the calls of the source. Rule for the calls: active = hit-call score of the fitted dose curve at least 0.9, where 1 is the maximum; inconclusive = response in the unintended direction; inactive = score below 0.9.

The target of experiment [1] is human MET Proto-Oncogene, Receptor Tyrosine Kinase (MET), MET (gene 4233) (UniProt P08581). In words: NVS_ENZ_hMet: NovaScreen (NVS) Enzymatic Assay for human MET Proto-Oncogene, Receptor Tyrosine Kinase (MET) (AID 2283180). The gist of the method: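 Cell-free MET kinase assay using recombinant protein and fluorescent substrate, with mobility-shift separation; read 1 h after dosing. Primary duplicate at 25 uM; actives in singleton concentration-response to 50 uM maximum. Signal loss versus DMSO.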

The target in experiment [2] is Collagenase 3 (Homo sapiens) (UniProt P45452). As to the kind of experiment: NVS_ENZ_hMMP13: NovaScreen (NVS) Enzymatic Assay for human Matrix Metalloproteinase-13 (MMP13) (AID 2283182). In a few lines: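 Recombinant MMP13 cleaving fluorescent substrate, cell-free, measured 1 h after dosing. Primary duplicate screen at 25 uM; actives tested in concentration-response up to 50 uM; loss of signal relative to DMSO.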

The target of experiment [3] is human Matrix Metalloproteinase-2 (MMP2), MMP2 (gene 4313) (UniProt P08253). As to the kind of experiment: NVS_ENZ_hMMP2: NovaScreen (NVS) Enzymatic Assay for human Matrix Metalloproteinase-2 (MMP2) (AID 2283184). The gist of the method: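 Cell-free recombinant MMP2 activity with a fluorescent substrate, read 1 h after dosing. Primary screen in duplicate at 25 uM; actives then run in concentration series; loss of signal fitted versus DMSO.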

Experiment [4] addresses human Matrix Metalloproteinase-3 (MMP3), MMP3 (gene 4314) (UniProt P08254). As to the kind of experiment: NVS_ENZ_hMMP3: NovaScreen (NVS) Enzymatic Assay for human Matrix Metalloproteinase-3 (MMP3) (AID 2283185). The gist of the method:
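Cell-free recombinant human MMP3 activity, fluorescence intensity read 1 h after dosing. Primary screen duplicate at 25 uM, actives retested in concentration series; loss of signal vs DMSO baseline.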

For experiment [5], the target named is human Matrix Metalloproteinase-7 (MMP7), MMP7 (gene 4316) (UniProt P09237). In words: NVS_ENZ_hMMP7: NovaScreen (NVS) Enzymatic Assay for human Matrix Metalloproteinase-7 (MMP7) (AID 2283183). The gist of the method: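 Cell-free fluorescence enzymatic assay read 1 h after compound addition, activity loss analyzed against DMSO. Primary duplicate testing at 25 uM; compounds meeting threshold rerun in singleton concentration-response up to 50 uM.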

Experiment [6] concerns the target human p21 Activated Kinase 4 (PAK4), PAK4 (gene 10298) (UniProt O96013). As to the kind of experiment: NVS_ENZ_hPAK4: NovaScreen (NVS) Enzymatic Assay for human p21 Activated Kinase 4 (PAK4) (AID 2283189). The gist of the method:
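Cell-free recombinant human PAK4 activity assay; fluorescent substrate and product separated by electrophoretic mobility shift, read 1 h after dosing. Initially tested in duplicate at 25 uM, relative to DMSO baseline.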

Experiment [7] deals with human Phosphodiesterase 4A1 (PDE4A1), PDE4A (gene 5141) (UniProt P27815). As to the kind of experiment: NVS_ENZ_hPDE4A1: NovaScreen (NVS) Enzymatic Assay for human Phosphodiesterase 4A1 (PDE4A1) (AID 2283191). In a few lines:
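Cell-free recombinant human PDE4A1 with fluorescent substrate; product separated by electrophoretic mobility shift, 1 h. Screened at 25 uM, then up to 50 uM in concentration-response; loss of signal fitted against DMSO.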

The target of experiment [8] is human Protein Phosphatase, Mg2+/Mn2+ Dependent 1A (PPM1A), PPM1A (gene 5494) (UniProt P35813). In words: NVS_ENZ_hPPM1A: NovaScreen (NVS) Enzymatic Assay for human Protein Phosphatase, Mg2+/Mn2+ Dependent 1A (PPM1A) (AID 2283198). The gist of the method:
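Cell-free recombinant PPM1A phosphatase assay with fluorescent substrate, read 1 h after dosing by electrophoretic mobility shift. Chemicals screened in duplicate at 25 uM, then in concentration-response up to 50 uM; loss of activity versus DMSO.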

The target in experiment [9] is human Protein Tyrosine Phosphatase Non-receptor Type 1 (PTPN1), PTPN1 (gene 5770) (UniProt P18031). In words: NVS_ENZ_hPTPN1: NovaScreen (NVS) Enzymatic Assay for human Protein Tyrosine Phosphatase Non-receptor Type 1 (PTPN1) (AID 2283201). The gist of the method:
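Cell-free fluorogenic-substrate activity assay on recombinant enzyme, read 1.33 h after dosing by fluorescence and electrophoretic mobility shift; loss of signal vs DMSO baseline. Primary screen in duplicate at 25 uM, hits then run in concentration-response up to 50 uM.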

For experiment [10], the target named is Tyrosine-protein phosphatase non-receptor type 12 (Homo sapiens) (UniProt Q05209). In words: NVS_ENZ_hPTPN12: NovaScreen (NVS) Enzymatic Assay for human Protein Tyrosine Phosphatase Non-receptor Type 12 (PTPN12) (AID 2283204). The gist of the method: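 Single-concentration duplicates (25 uM) preceded singleton concentration-response up to 50 uM for chemicals passing threshold. Cell-free recombinant PTPN12 activity was read 1.33 h after dosing via fluorescence after mobility-shift separation; loss of signal versus DMSO.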

In experiment [11] the target is Tyrosine-protein phosphatase non-receptor type 13 (Homo sapiens) (UniProt Q12923). In words: NVS_ENZ_hPTPN13: NovaScreen (NVS) Enzymatic Assay for human Protein Tyrosine Phosphatase Non-receptor Type 13 (PTPN13) (AID 2283205). The gist of the method: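 Cell-free assay of recombinant human PTPN13 with a fluorescent substrate, product separated by electrophoretic mobility shift and read 0.5 h after dosing. Primary screen at 25 uM in duplicate, then concentration-response up to 50 uM. Loss of signal fitted against DMSO.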

Experiment [12] addresses human Protein Tyrosine Phosphatase Non-receptor Type 6 (PTPN6), PTPN6 (gene 5777) (UniProt P29350). As to the kind of experiment: NVS_ENZ_hPTPN6: NovaScreen (NVS) Enzymatic Assay for human Protein Tyrosine Phosphatase Non-receptor Type 6 (PTPN6) (AID 2283210). The gist of the method: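 Cell-free assay with recombinant PTPN6 expressed in SF9 cells, fluorescent substrate, product separated from substrate by electrophoretic mobility shift; read 1.33 hours after dosing. Primary screen in duplicate at 25 uM, actives retested in concentration series; DMSO baseline.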

In experiment [13] the target is human Phosphodiesterase 10 (PDE10), PDE10A (gene 10846) (UniProt Q9Y233). As to the kind of experiment: NVS_ENZ_hPDE10: NovaScreen (NVS) Enzymatic Assay for human Phosphodiesterase 10 (PDE10) (AID 2283195). The gist of the method: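 Recombinant human PDE10 with fluorescent substrate, 1 h, product separated by electrophoretic mobility shift. Loss of enzyme activity fitted against DMSO; initial screen 25 uM in duplicate, actives run to 50 uM maximum.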

The target of experiment [14] is Serine/threonine-protein phosphatase PP1-alpha catalytic subunit (Homo sapiens) (UniProt P62136). As to the kind of experiment: NVS_ENZ_hPPP1CA: NovaScreen (NVS) Enzymatic Assay for human Protein Phosphatase 1 Aatalytic subunit Alpha (PPP1CA) (AID 2283200). In a few lines:
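Recombinant enzyme activity read by fluorescence with electrophoretic mobility shift separating substrate from product, 1.33 h after dosing; loss of signal vs DMSO baseline. Primary screen in duplicate at 25 uM; actives retested in concentration-response up to 50 uM.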

The target in experiment [15] is Tyrosine-protein phosphatase non-receptor type 14 (Homo sapiens) (UniProt Q15678). In words: NVS_ENZ_hPTPN14: NovaScreen (NVS) Enzymatic Assay for human Protein Tyrosine Phosphatase Non-receptor Type 14 (PTPN14) (AID 2283206). In a few lines:
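Cell-free recombinant human PTPN14 with fluorescent substrate, read 0.5 h after dosing by fluorescence and electrophoretic mobility shift separating substrate from product. Primary screen at 25 uM in duplicate; hits run to 50 uM maximum; loss of signal versus DMSO.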

Chain of Tyrosine-protein phosphatase non-receptor type 13 (Homo sapiens) (Q12923 whole entry, looked up): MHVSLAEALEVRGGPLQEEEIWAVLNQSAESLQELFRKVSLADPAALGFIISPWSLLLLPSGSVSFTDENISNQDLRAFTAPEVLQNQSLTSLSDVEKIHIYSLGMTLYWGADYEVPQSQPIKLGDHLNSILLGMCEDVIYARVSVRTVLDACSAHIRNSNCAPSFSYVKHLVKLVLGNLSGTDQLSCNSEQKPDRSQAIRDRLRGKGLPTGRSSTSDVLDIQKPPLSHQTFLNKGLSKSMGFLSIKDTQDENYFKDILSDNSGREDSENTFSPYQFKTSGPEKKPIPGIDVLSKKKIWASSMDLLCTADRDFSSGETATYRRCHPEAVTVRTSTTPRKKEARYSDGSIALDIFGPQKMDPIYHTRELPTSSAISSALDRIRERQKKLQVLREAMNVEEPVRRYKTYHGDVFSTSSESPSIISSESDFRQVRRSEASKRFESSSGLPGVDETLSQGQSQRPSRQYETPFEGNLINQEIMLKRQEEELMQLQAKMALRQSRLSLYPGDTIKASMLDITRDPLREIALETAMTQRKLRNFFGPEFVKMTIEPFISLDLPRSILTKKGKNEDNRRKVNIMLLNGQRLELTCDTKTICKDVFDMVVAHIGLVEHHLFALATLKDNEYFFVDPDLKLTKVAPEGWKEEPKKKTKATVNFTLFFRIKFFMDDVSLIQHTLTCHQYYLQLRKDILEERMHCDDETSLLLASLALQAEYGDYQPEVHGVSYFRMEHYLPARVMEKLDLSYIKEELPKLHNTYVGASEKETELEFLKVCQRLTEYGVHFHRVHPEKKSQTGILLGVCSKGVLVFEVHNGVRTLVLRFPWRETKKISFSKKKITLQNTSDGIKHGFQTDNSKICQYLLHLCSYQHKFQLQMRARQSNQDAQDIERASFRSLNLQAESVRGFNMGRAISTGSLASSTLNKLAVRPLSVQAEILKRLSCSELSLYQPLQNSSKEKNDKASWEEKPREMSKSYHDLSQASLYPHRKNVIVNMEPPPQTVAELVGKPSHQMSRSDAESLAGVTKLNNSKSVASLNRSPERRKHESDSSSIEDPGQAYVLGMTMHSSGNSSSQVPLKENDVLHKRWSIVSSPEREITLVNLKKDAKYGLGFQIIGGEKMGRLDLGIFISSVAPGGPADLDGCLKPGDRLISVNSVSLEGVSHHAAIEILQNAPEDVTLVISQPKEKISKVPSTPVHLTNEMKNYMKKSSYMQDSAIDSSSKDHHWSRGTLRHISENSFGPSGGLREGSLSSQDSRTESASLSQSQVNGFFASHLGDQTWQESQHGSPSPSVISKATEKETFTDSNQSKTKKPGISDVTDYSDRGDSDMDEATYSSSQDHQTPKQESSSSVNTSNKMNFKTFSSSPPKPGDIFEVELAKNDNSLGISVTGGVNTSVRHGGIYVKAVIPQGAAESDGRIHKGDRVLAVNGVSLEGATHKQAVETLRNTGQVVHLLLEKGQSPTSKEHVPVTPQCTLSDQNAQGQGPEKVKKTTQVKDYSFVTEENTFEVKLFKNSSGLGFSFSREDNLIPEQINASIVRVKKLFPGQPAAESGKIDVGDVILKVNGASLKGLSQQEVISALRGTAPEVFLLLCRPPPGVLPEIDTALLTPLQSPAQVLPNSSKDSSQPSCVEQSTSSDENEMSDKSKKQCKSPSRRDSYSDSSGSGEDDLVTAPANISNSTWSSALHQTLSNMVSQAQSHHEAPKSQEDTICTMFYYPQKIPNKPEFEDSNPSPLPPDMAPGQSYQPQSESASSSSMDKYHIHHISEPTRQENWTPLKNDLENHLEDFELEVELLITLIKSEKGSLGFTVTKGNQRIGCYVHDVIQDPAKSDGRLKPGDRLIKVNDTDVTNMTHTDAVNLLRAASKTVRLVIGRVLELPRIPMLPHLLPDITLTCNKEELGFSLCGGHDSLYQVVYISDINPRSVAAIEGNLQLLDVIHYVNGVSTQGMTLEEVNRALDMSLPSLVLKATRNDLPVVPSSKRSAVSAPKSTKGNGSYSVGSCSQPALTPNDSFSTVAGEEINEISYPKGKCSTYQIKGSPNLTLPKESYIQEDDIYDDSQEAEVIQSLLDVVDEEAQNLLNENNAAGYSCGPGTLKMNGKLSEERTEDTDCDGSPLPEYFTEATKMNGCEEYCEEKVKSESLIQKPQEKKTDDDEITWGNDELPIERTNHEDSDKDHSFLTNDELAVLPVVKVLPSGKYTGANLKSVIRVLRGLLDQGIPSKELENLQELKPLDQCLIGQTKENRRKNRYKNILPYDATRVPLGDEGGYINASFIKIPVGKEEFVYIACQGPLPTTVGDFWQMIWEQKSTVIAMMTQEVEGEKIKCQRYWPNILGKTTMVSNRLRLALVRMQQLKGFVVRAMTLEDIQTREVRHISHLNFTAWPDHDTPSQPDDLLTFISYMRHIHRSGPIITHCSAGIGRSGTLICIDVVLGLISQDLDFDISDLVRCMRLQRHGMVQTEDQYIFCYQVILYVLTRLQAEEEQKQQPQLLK
Chain of human p21 Activated Kinase 4 (PAK4), PAK4 (gene 10298) (O96013 whole entry, looked up): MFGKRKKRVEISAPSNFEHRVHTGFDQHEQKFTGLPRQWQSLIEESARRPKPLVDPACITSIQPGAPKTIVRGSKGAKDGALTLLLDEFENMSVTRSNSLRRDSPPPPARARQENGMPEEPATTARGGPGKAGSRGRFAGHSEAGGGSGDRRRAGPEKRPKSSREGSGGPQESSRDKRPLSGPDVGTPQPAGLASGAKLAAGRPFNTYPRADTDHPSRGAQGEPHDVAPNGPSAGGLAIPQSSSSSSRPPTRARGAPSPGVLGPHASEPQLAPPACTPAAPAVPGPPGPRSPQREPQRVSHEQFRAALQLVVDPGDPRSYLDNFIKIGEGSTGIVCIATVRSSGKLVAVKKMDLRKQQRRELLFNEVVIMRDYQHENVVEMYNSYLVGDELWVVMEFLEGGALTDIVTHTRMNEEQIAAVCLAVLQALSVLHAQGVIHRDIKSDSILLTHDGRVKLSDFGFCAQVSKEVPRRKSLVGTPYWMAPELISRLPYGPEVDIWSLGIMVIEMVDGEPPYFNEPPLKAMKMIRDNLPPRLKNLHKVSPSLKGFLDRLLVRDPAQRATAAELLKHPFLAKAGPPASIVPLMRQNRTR
Chain of human Matrix Metalloproteinase-2 (MMP2), MMP2 (gene 4313) (P08253 whole entry, looked up): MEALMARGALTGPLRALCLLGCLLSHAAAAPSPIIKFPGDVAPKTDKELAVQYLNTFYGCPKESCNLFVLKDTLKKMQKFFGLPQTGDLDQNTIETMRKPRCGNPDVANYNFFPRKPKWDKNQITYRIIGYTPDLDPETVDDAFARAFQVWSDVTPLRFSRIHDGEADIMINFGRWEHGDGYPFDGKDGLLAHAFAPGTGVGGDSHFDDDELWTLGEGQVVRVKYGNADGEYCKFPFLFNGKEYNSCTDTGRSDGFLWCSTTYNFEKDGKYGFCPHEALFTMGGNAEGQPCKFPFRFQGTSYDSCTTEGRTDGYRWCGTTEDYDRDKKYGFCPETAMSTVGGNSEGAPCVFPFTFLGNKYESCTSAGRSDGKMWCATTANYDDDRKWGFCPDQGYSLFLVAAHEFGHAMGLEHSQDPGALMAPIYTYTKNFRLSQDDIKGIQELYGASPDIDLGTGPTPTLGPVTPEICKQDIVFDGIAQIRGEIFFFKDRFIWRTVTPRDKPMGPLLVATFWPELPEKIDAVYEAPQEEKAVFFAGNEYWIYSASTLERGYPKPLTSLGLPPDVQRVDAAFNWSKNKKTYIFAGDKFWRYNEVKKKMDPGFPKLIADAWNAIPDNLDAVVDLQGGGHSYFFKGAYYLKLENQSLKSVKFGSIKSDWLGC
Chain of human Phosphodiesterase 10 (PDE10), PDE10A (gene 10846) (Q9Y233 whole entry, looked up): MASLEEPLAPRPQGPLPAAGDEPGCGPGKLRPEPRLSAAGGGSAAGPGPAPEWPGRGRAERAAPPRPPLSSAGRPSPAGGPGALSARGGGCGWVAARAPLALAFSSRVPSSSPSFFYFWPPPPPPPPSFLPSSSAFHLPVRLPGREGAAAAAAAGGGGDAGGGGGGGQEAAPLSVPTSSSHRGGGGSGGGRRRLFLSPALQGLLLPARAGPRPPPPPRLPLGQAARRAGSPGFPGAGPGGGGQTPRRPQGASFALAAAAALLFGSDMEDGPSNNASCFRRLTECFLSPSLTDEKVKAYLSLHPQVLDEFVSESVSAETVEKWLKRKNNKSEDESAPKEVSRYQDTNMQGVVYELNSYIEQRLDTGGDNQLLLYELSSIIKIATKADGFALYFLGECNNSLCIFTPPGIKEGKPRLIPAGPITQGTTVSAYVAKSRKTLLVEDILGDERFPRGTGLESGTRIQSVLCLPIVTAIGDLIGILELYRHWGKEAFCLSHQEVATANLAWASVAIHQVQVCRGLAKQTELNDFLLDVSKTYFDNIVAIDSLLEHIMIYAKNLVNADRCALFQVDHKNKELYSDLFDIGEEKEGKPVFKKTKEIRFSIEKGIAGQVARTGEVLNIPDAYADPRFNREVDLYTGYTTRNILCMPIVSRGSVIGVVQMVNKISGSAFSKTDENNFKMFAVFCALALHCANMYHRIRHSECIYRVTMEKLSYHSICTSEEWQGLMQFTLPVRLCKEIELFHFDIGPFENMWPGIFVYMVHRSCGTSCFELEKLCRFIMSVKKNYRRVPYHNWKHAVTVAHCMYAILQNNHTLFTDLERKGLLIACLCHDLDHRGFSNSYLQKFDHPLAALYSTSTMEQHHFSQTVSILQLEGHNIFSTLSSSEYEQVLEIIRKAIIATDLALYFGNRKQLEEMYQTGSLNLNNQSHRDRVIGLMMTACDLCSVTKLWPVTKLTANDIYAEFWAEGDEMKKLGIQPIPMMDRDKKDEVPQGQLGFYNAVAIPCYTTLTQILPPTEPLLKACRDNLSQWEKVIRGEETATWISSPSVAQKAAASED
Chain of human Matrix Metalloproteinase-7 (MMP7), MMP7 (gene 4316) (P09237 whole entry, looked up): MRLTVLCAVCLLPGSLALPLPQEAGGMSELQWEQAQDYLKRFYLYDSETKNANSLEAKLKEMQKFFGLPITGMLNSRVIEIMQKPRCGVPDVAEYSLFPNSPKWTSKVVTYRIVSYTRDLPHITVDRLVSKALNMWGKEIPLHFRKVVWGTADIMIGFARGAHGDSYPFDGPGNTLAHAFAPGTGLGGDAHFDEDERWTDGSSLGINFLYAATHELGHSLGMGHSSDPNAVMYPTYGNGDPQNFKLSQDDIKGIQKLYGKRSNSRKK

For `CC(C)(C)c1cc(O)ccc1O`, the molecule was classed as inactive in [1]. As usually defined, the AC50 is the midpoint of the concentration-response curve, whichever way the signal moves. `O=C(O)C(F)(F)C(F)(F)C(F)(F)C(F)(F)C(F)(F)C(F)(F)C(F)(F)C(F)(F)C(F)(F)C(F)(F)F`: the results for the concentration at half-maximal activity (AC50) in [2], in experiment [3] and in experiment [4] were 23.3 µM (active), 21.9 µM (active) and 10.3 µM (active), respectively. On to `COc1cc(-c2ccc(N)c(OC)c2)ccc1N`, for which the values for the AC50 in experiment [2] and in experiment [3] were 17.9 µM (active) and 7.86 µM (active), respectively. With `O=C1C2(Cl)C3(Cl)C4(Cl)C(Cl)(Cl)C5(Cl)C3(Cl)C1(Cl)C5(Cl)C24Cl` (configuration not stated), the AC50 in experiment [5] was 5.85 µM (active). Turning to `CC(C)(OO)c1ccccc1`, the molecule was classed as inactive in experiment [6]. Regarding `C[C@]12CCC(=O)C[C@@H]1CC[C@@H]1[C@@H]2CC[C@]2(C)[C@@H](O)CC[C@@H]12`, the molecule was called inactive in experiment [6]. `CCN1CCC2(CC1)COc1cc3c(cc12)N(C(=O)c1ccc(-c2ccc(-c4nnc(C)o4)cc2C)cc1)CC3`: the AC50 in experiment [7] is 10.2 µM (active). On to `CC(=O)[O][Hg][c]1ccccc1`, for which the call in [8] was inactive. The half-maximal activity concentration (AC50) in [9] is 9.68 µM (active); in experiment [10], 16 µM (active); in experiment [11], 5.38 µM (active).

Turning to `O=C(O)C(Cl)(Cl)Cl`, in experiment [12], the molecule was classed as inactive. As for `CN(CCCC(=O)c1cccnc1)N=O`, the call in [13] was inactive.

As to `ClCCBr`, in [13], the molecule was called inactive. In the case of `CCC(C)(C)c1ccc(O)c(C(C)(C)CC)c1`, the call in [14] was inactive. As for `O=C(Nc1ccc2[nH]ccc2c1)c1cc2cc(F)ccc2n1Cc1cccc(F)c1`, in experiment [9], the outcome was inactive. Regarding `CCOC(=O)Nc1cccc(OC(=O)Nc2ccccc2)c1`, the molecule was called inactive in experiment [10]. For `CC(C)(c1ccccc1)c1ccc(O)c(C(C)(C)c2ccccc2)c1`, the result in experiment [11] was inactive.

With `ClC1(Cl)C2(Cl)C3(Cl)C4(Cl)C(Cl)(Cl)C5(Cl)C3(Cl)C1(Cl)C5(Cl)C24Cl` (configuration not stated), in [15], the outcome was inactive.
